Test [1] can be described thus: inhibitors of TNFa-induced NFkB p65 translocation, primary screen, imaging, HUVEC, MLSMR starter and 10KST1 sets (AID 438;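 active means inhibition above 20% together with a positive visual image hit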;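 further: compound added about 3h40 before a 20 min TNFalpha stimulation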;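 on inhibition: signal is the nuclear over cytoplasmic p65 intensity ratio per well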). Conditions: HUVEC TNFa-induced p65 nuclear translocation; cell count: measured here: nuclei count (cytotoxicity indicator), at 2.08 µM; inhibition: at 2 µM, stronger effect = higher value, 0% TNFa-plus-vehicle, 100% no-TNFa wells.
Test [2] can be described thus: reduction of polyQ htt aggregates in cells – imaging, exon1htt(103Q)mCFP cells, high-content imaging, primary screen (AID 483;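 active means visual image review flags a hit and inhibition of aggregation exceeds 20%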;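 further: compound exposure lasted 3 days before fixation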;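 on nuclei count: percent of the per-plate median nuclei count of sample wells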). The following applies: exon1htt(103Q)mCFP cell line, aggregate imaging, at 2 µM; inhibition of aggregation: stronger effect = higher value; nuclei count: measured here: cell count, toxicity.
The nature of test [3]: endothelial E-selectin expression blockers – imaging, HUVEC, immunofluorescence, MLSMR starter and 10KST1 sets, primary screen (AID 487).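 On inhibition: signal is fraction of cell area covered by stained E-selectin grains.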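 On nuclei count: 100% = median nuclei count of all wells on the same plate.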 Conditions: HUVEC TNFalpha-induced E-selectin immunofluorescence imaging, at 2 µM; inhibition: stronger effect = higher value; nuclei count: measured here: cell number, toxicity.
The target of test [4] is Voltage-gated potassium channel subunit beta-2 (Rattus norvegicus) (UniProt P62483). The test is described as follows: inhibitors of rat Kvbeta2 reductase activity – biochemical, NADPH fluorescence, primary screen (AID 622;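 active means fluorescence slope higher than the sample average by over 3 SD, cut at about -0.22 in these data, passing the limit was not always enough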;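 further: slope of raw intensity against log time taken from 70 to 1610 s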). The following applies: recombinant KvBeta, 4-cyanobenzaldehyde reduction, at 10 µM, stronger effect = higher value.
For test [5] the target is unchanged. Briefly: enhancers of rat Kvbeta2 NADPH turnover – biochemical, NADPH fluorescence, primary screen (AID 623;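 active means NADPH fluorescence slope more negative than the mean of all samples by about 3 SD, 99.7% confidence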;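 further: fluorescence intensity change per second fitted from 20 to 320 s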). Conditions: Recombinant KvBeta, NADPH fluorescence decrease slope, 10 min; at 10 µM; stronger effect = lower value.
Test [6] has as its target Alpha-2C adrenergic receptor (Homo sapiens) (UniProt P18825). The test is described as follows: compounds altering alpha2C-coupled GIRK flux – cell-based, HEK293 alpha2C/GIRK1/2, thallium flux, primary screen (AID 624;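 active means fluorescence slope after compound addition differing from the mean of all screened samples at 99.7% confidence, in either direction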;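 further: slope of fluorescence ratio to pre-addition baseline per second over 15 to 24 s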). Conditions: thallium flux BTC fluorescence, at 10 µM, actives lie on both sides.
Test [7] is described as follows: blockers of RIG-like receptor reporter activation – cell-based, Sendai virus stimulus, luciferase, 10K MLSCN set, TLR/RLR signaling modifier project, primary screen (AID 602276;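 active means inhibition at or above 50% at 10 µM; inactive means inhibition below 50%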;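 further: firefly luciferase from ISG56 promoter only with Renilla not read in this screen; 0% = Sendai virus plus DMSO and 100% = medium plus DMSO without virus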). Conditions: HEK293 RL24 IRF3 luciferase reporter, at 10 µM, stronger effect = higher value. Background: In a reporter assay the amount or activity of a reporter protein is the signal.
A short description of test [8]: TLR3 IRF3 reporter activation blockers – cell-based, poly I:C stimulus, luciferase, 10K MLSCN set, primary screen (AID 602277;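 active means inhibition of the reporter signal at or above 50%; inactive means inhibition below 50%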). The following applies: HEK293-TLR3 RL24 IRF3 luciferase reporter, at 10 µM, stronger effect = higher value.

Calls of active or inactive are those of the source.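 How the source made its calls, unless noted: active means visually confirmed hit in the image check and inhibition above 20%; inconclusive means visually confirmed hit but inhibition not above 20%; inactive means no visual hit in the image check.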

Sequence of Alpha-2C adrenergic receptor (Homo sapiens) (P18825 whole entry, looked up): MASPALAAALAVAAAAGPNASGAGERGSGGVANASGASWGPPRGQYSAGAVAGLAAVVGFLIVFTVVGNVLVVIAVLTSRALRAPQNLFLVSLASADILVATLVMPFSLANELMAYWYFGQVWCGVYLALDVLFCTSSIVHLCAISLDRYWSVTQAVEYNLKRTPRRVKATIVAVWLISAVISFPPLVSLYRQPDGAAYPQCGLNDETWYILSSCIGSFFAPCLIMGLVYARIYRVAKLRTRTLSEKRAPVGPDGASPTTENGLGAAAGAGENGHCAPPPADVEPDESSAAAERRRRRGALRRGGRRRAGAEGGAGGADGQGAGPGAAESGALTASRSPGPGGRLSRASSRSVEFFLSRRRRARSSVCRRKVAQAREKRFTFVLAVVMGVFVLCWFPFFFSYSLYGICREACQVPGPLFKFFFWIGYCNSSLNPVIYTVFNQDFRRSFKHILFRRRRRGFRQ
Sequence of Voltage-gated potassium channel subunit beta-2 (Rattus norvegicus) (P62483 whole entry, looked up): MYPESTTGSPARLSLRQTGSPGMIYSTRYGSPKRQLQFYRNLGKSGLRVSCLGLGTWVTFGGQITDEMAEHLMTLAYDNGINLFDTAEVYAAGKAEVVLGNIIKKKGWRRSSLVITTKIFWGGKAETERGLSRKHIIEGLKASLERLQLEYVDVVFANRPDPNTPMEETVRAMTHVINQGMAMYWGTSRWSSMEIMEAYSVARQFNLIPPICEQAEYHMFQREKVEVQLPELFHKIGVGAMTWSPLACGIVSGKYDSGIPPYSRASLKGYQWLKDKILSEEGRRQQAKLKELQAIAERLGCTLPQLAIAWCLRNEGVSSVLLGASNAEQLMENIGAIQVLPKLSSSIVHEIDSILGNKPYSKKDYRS

One may read the inhibition as the relative decrease from the control value, in per cent. For `O=C(Nc1cccnc1)c1ccc2c(c1)C(=O)N(Cc1cccnc1)C2=O`, in test [1], the cell count stood at 386. In addition, the inhibition was 1.4% (inactive) in test [1], -26.9% (inactive) in test [3], 5.57% (inactive) in test [7] and 11.9% (inactive) in test [8]. Also, the inhibition of aggregation in test [2] was 9% (inactive). Besides, the nuclei count is 105% in test [2] and 99.7% in test [3]. Moreover, in test [4], the fluorescence slope is -0.615 (inactive). For the same molecule, in test [5], the NADPH fluorescence slope was -1.2e-05 (inactive). Further, the slope in test [6] is 0.00348 (inactive).
For the molecule `O=C1CN(c2nc3ccccc3n3cnnc23)CC(=O)N1CCc1ccccc1`, the cell count in test [1] is 662. Besides, the inhibition is 10% (inactive) in test [1], -66% (inactive) in test [3], 6.8% (inactive) in test [7] and 9.78% (inactive) in test [8]. The inhibition of aggregation in test [2] is -13% (inactive). For the same molecule, the figures for the nuclei count in test [2] and in test [3] were 112% and 116%, respectively. Further, the fluorescence slope in test [4] is -0.588 (inactive). Moreover, the NADPH fluorescence slope in test [5] is -6.3e-05 (inactive). In addition, the slope in test [6] is 0.00474 (inactive).
`Cc1nc(NC2=NCN(CC3CCCO3)CN2)nc2ccccc12` (centres undefined): the cell count in test [1] came to 346. The inhibition is -11.7% (inactive) in test [1], 29% (inactive) in test [3], 15.3% (inactive) in test [7] and 28.6% (inactive) in test [8]. For the same molecule, the inhibition of aggregation in test [2] was 28.4% (active). Further, the values for the nuclei count in test [2] and in test [3] were 84.3% and 98.5%, respectively. The fluorescence slope in test [4] is -0.548 (inactive). Besides, the NADPH fluorescence slope in test [5] is -8.4e-06 (inactive). Further, the slope in test [6] was 0.00499 (inactive).
Regarding `O=C(NC1CC1)c1ccc(S(=O)(=O)NCC2CCCCC2)cc1`, the cell count in test [1] turned out to be 535. Moreover, the inhibition is -8% (inactive) in test [1], -58.9% (inactive) in test [3], 3.23% (inactive) in test [7] and 5.07% (inactive) in test [8]. The inhibition of aggregation in test [2] was 18.7% (inactive). The nuclei count in test [2] was 102%; in test [3], 112%. Moreover, the fluorescence slope in test [4] was -0.508 (inactive). Moreover, the NADPH fluorescence slope in test [5] is 2.4e-05 (inactive). In test [6], the slope is 0.00635 (inactive).
In the case of `O=C1C2CC=C(Cl)CC2C(=O)N1c1ncn[nH]1` (centres undefined), the cell count in test [1] is 329. In addition, the inhibition in test [1] was 5.5% (inactive); in test [3] it was -62.1% (inactive); in test [7], 12.6% (inactive); in test [8] it was 14% (inactive). Further, in test [2], the inhibition of aggregation is 7.6% (inactive). Also, the nuclei count was found to be 98.3% in test [2] and 113% in test [3]. Further, the fluorescence slope in test [4] was -0.483 (inactive). Besides, the NADPH fluorescence slope in test [5] was -5.8e-05 (inactive). Besides, the slope in test [6] is 0.00499 (inactive).
For `C=CCSC1=C(C#N)C(c2ccccc2C)CC(=O)N1` (centres undefined), the cell count in test [1] is 556. Further, the inhibition in test [1] was 2.1% (inactive); in test [3], -48.8% (inactive); in test [7] it was -5.91% (inactive); in test [8], -13.9% (inactive). Moreover, the inhibition of aggregation in test [2] was -12.2% (inactive). Moreover, the nuclei count in test [2] worked out at 94%; in test [3] it was 174%. The fluorescence slope in test [4] was -0.601 (inactive). Besides, the NADPH fluorescence slope in test [5] is -1.1e-05 (inactive). Moreover, the slope in test [6] was 0.00492 (inactive).
`Cc1ccc(N2CCN(C(=S)c3ccc(N(C)C)cc3)CC2)cc1`: the cell count in test [1] was 411. Also, the inhibition in test [1] was -38.4% (inactive); in test [3] it was -90.7% (inactive); in test [7] it was -12.6% (inactive); in test [8], -63.7% (inactive). In addition, the inhibition of aggregation in test [2] was -2.2% (inactive). The nuclei count in test [2] amounted to 85.8%; in test [3], 98.3%. Besides, the fluorescence slope in test [4] was -0.595 (inactive). In addition, in test [5], the NADPH fluorescence slope was -2.7e-05 (inactive). In test [6], the slope is 0.00418 (inactive).
Consider `COc1ccc(NC(=O)CCc2ccccc2)cc1NC(=O)c1ccco1`, for which, in test [1], the cell count turned out to be 526. In addition, the inhibition in test [1] was 2.3% (inactive); in test [3], -61.5% (inactive); in test [7], 16.7% (inactive); in test [8], 37.2% (inactive). For the same molecule, in test [2], the inhibition of aggregation is 8.7% (inactive). The nuclei count in test [2] came out at 88.9%; in test [3], 95.1%. Further, the fluorescence slope in test [4] is -0.504 (inactive). Besides, the NADPH fluorescence slope in test [5] is -5e-05 (inactive). For the same molecule, the slope in test [6] is 0.0047 (inactive).
Take `Cc1ccc2oc(=O)c3cnn(CC(=O)NCCC(C)C)c3c2c1`: the cell count in test [1] stood at 618. The inhibition in test [1] is -3.9% (inactive); in test [3], -31.4% (inactive); in test [7] it was 7.61% (inactive); in test [8] it was 18.2% (inactive). The inhibition of aggregation in test [2] is -7.6% (inactive). Moreover, the nuclei count in test [2] came out at 124%; in test [3], 104%. Besides, the fluorescence slope in test [4] was -0.602 (inactive). In test [5], the NADPH fluorescence slope was -2.9e-05 (inactive). Further, the slope in test [6] is 0.0065 (inactive).
As to `COc1cc(OC)cc(OCC(O)Cn2cnc(-c3ccccc3)c2)c1` (centres undefined), the cell count in test [1] came to 586. Moreover, the inhibition in test [1] was 6% (inactive); in test [3], 11.1% (inactive); in test [7], 17.6% (inactive); in test [8] it was 31.3% (inactive). Further, the inhibition of aggregation in test [2] is -5.4% (inactive). The figures for the nuclei count in test [2] and in test [3] were 92.1% and 94.7%, respectively. For the same molecule, the fluorescence slope in test [4] is -0.469 (inactive). For the same molecule, the NADPH fluorescence slope in test [5] was -4e-05 (inactive). The slope in test [6] is 0.00517 (inactive).
For `O=C(CN1C(=O)c2ccccc2C1=O)Nc1ccccc1C(=O)N1CCCC1`, the cell count in test [1] was found to be 407. Also, the inhibition in test [1] was 4% (inactive); in test [3], -13.3% (inactive); in test [7], 4.76% (inactive); in test [8], 11.3% (inactive). Moreover, in test [2], the inhibition of aggregation was -27.4% (inactive). The nuclei count in test [2] stood at 112%; in test [3], 97.4%. The fluorescence slope in test [4] was -0.594 (inactive). In test [5], the NADPH fluorescence slope is -2.3e-05 (inactive). The slope in test [6] was 0.00562 (inactive).
For `CCCCOc1ccc(N(CC(=O)NC2CCCC2)C(=O)CCC(=O)Nc2ccccn2)cc1`, the cell count in test [1] came to 582. Also, the inhibition in test [1] was -1.5% (inactive); in test [3] it was -7.6% (inactive); in test [7], 15.8% (inactive); in test [8], 28.8% (inactive). For the same molecule, the inhibition of aggregation in test [2] is -1.9% (inactive). The figures for the nuclei count in test [2] and in test [3] were 94% and 101%, respectively. The fluorescence slope in test [4] is -0.416 (inactive). The NADPH fluorescence slope in test [5] is 1.8e-06 (inactive). The slope in test [6] is 0.00642 (inactive).
Consider `CCn1nnc(NC(=O)c2ccc(-c3ccc(Cl)cc3)o2)n1`, for which, in test [1], the cell count was 391. The inhibition in test [1] is -6.7% (inactive); in test [3] it was -101% (inactive); in test [7], -111% (inactive); in test [8], -103% (inactive). Besides, the inhibition of aggregation in test [2] was -20% (inactive). Further, the nuclei count in test [2] was found to be 129%; in test [3], 208%. Further, the fluorescence slope in test [4] was -0.488 (inactive). Further, the NADPH fluorescence slope in test [5] was -7.1e-05 (inactive). In test [6], the slope is 0.00611 (inactive).
Regarding `Cc1nn(C)c(C)c1NC(=O)CCSc1nc(-c2ccco2)cc(C(F)(F)F)n1`, the cell count in test [1] came to 491. The inhibition in test [1] was -2.2% (inactive); in test [3], 23.6% (inactive); in test [7], 4.67% (inactive); in test [8], -10.1% (inactive). Also, in test [2], the inhibition of aggregation is 10.3% (inactive). The values for the nuclei count in test [2] and in test [3] were 108% and 100%, respectively. The fluorescence slope in test [4] was -0.432 (inactive). Also, the NADPH fluorescence slope in test [5] was -6.1e-05 (inactive). The slope in test [6] was 0.00599 (inactive).

For the origin of these results see PubChem BioAssay.
